Compound activity deposited in PubChem by National Center for Advancing Translational Sciences (NCATS).
HT1080 IDH1KD tx = qHTS for induction of synthetic lethality in tumor cells producing 2HG: qHTS for the HT-1080-IDH1KD cell line. Potency, µM (series often up to 46.1 µM), inactives show top-dose activity, negative = toxicity, usual class: cytotoxic. HT-1080 IDH1 knockdown viability, ATP luminescence, 48 h. AID 686971, 2013. 2% of 360,000 active;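 note: potency is the fitted concentration of half-maximal effect; 0% = DMSO wells and -100% = cell-free medium wells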
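After a 2 h attachment period, IDH1KD HT-1080 cells took pin-transferred compound for 48 h at 37 °C; ATP-based luminescence after 10 min room-temperature reagent incubation reported viability.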
ELG1 DNA repair = qHTS screen for small molecules that inhibit ELG1-dependent DNA repair in human embryonic kidney (HEK293T) cells expressing luciferase-tagged ELG1 | Potency, µM (titrated, usually from 46.1 µM), inactives show at the top dose activity change, negative = inhibition, actives largely listed as inhibitors | HEK293T ELG1-luciferase reporter, luminescence, 16 h; DNA damage induced by 5-fluorouridine | AID 504467, 2011 | 2.3% of 330,000 active; note: potency is the fitted concentration of half-maximal effect; nearly all actives have a fitted effect of over 55% in size
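DMSO vehicle served as the neutral condition. Each well held 2,000 cells given 5-fluorouridine plus compound; after 16 hr at 37 °C/5% CO2, ONE-Glo was added and luciferase measured 30 min later.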
TDP1 cell noCPT = qHTS for Inhibitors of human tyrosyl-DNA phosphodiesterase 1 (TDP1): qHTS in cells in absence of CPT | DT40 Tdp1-/- hTDP1 cells, no CPT, ATP luminescence, 48 h | Potency, µM (top dose mostly 46.2 µM), for the others: at the top dose activity change, negative = growth inhibition, hits mostly inhibitors | 15% of 420,000 active; note: potency is the fitted concentration of half-maximal effect; nearly all actives have a fitted effect of over 55% in size
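Growth of hTDP1-complemented DT40 Tdp1-knockout cells is measured by ATP luminescence after at least 48 hr compound exposure at 37 °C, with DMSO substituting for the 20 nM CPT used in the parallel screen.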
DT40 TDP1 CPT = qHTS for Inhibitors of human tyrosyl-DNA phosphodiesterase 1 (TDP1): qHTS in cells in presence of CPT | chicken DT40 Tdp1-/-;hTDP1 cells + 20 nM CPT, ATP luminescence, 48 h | Potency, µM (series often up to 46.2 µM), for inactives: at the highest dose activity change, negative = growth inhibition, actives largely listed as inhibitors | 12% of 420,000 active; note: potency is the fitted concentration of half-maximal effect; nearly all actives have a fitted effect of over 55% in size
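Chicken DT40 Tdp1-/- cells stably complemented with human TDP1 were seeded at 400 cells/well in medium containing 20 nM camptothecin, exposed to pin-transferred compounds, and grown at 37 °C for at least 48 hr. Viability was read as ATP luminescence.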
HT1080NT lethal = qHTS for induction of synthetic lethality in tumor cells producing 2HG: qHTS for the HT-1080-NT fibrosarcoma cell line. Potency, µM (highest dose often 46.1 µM), for inactives: top-dose activity, negative = less viability, actives largely listed as cytotoxic. HT-1080-NT fibrosarcoma viability, CellTiter-Glo ATP luminescence, 48 h. 1.6% of 360,000 active. AID 686970, 2013;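 note: NT is the 2HG producing partner of a matched IDH1 knockdown line; potency is the fitted concentration of half-maximal effect; 0% = DMSO-treated cells and -100% = media-only wells without cells; nearly all actives have a fitted effect of over 55% in size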
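750 cells/well, RPMI + 5% FBS; 2 h settle, compound pin-transfer, 48 h at 37 degrees C. CellTiter-Glo 10 min RT, luminescence. Normalized to DMSO and media-only wells.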
IL-1B inflam inh = qHTS for Inhibitors of Inflammasome Signaling: IL-1-beta AlphaLISA Primary Screen | AID 743279, 2014 | THP-1 LPS/ATP IL-1B secretion, AlphaLISA, 16 h; hits give low values | 4.7% of 360,000 active | activity change, % at 57.5 µM; in the data active = activity change below about -50%; inconclusive = mostly about -30% to -49%
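Secreted IL-1B measured by AlphaLISA bead assay after 16 h compound exposure of THP-1 cells; compounds (final up to 57.5 uM) added 1 h before LPS (250 ng/mL) and ATP (1.25 mM) stimulation; lower signal means less secretion.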
* = called active by the depositor; [ ] = remark or other dose. Hits are enriched below; roughly 19% of the tested compounds scored in any of these assays. Unless noted, calls come from the whole dose curve; as a rule, active = well fitted curve in the direction sought with a large enough effect; inconclusive = small, poorly fitted or top-dose-only effect, or another doubt; inactive = no such curve, though single readings can be large; an effect the other way counts as inactive or inconclusive. Unless noted, % is set by controls: 0 for no effect and ±100 for the full control effect.

Results for O=C(NCc1ccco1)c1ccc2c(c1)N(Cc1ccc(Cl)cc1)C(=O)c1ccccc1S2(=O)=O ?
TDP1 cell noCPT: 18.4µM*; DT40 TDP1 CPT: inconclusive

What do the screens show for `Cc1ccc(C)c(N2N=C(C(=O)NCCN3C(=O)S/C(=C\c4cccnc4)C3=O)CCC2=O)c1`?
HT1080 IDH1KD tx: -13.6%; ELG1 DNA repair: -10.2%; TDP1 cell noCPT: inconclusive; DT40 TDP1 CPT: -29.3%; HT1080NT lethal: -19.7%; IL-1B inflam inh: -8.4

How did CCN=c1scc(C)n1/N=C/c1cc(Br)c(O)c(OC)c1 do in these assays?
HT1080 IDH1KD tx: inconclusive; ELG1 DNA repair: 5.8µM*; TDP1 cell noCPT: inconclusive; DT40 TDP1 CPT: -25.8%; HT1080NT lethal: -17.2%; IL-1B inflam inh: 6.0

Results for COc1ccccc1CNC(=O)c1nn(-c2ccc(C)cc2)c(=O)c2c1c1ccccc1n2C ?
HT1080 IDH1KD tx: inconclusive; TDP1 cell noCPT: inconclusive; DT40 TDP1 CPT: inconclusive; HT1080NT lethal: inconclusive; IL-1B inflam inh: 124.9

What do the screens show for `Cc1ccc(C(=O)N2CCOc3ccc(CN4CCN(Cc5ccccn5)CC4)cc3C2)cc1`?
TDP1 cell noCPT: -22.0%; DT40 TDP1 CPT: -0.9%[9.04 µM]

What do the screens show for `CC(NC(=O)c1cccnc1)c1nnc2n1CCN(Cc1ccc(-c3ccccc3)cc1)CC2` (stereo not given)?
TDP1 cell noCPT: -17.5%; DT40 TDP1 CPT: 18.7%[9.04 µM]

How did Cc1ccc(C)c(NC(=O)CN(C)C(=O)[C@@H](NC(=O)c2ccc(C(C)(C)C)cc2)C(C)C)c1 do in these assays?
HT1080 IDH1KD tx: -19.0%; ELG1 DNA repair: inconclusive; TDP1 cell noCPT: 18.4µM*; DT40 TDP1 CPT: 23.1µM*; HT1080NT lethal: -0.1%; IL-1B inflam inh: -21.0

How did O=S(=O)(Nc1ccc2c(c1)OCO2)c1ccc(Cl)cc1F do in these assays?
HT1080 IDH1KD tx: 4.5%; ELG1 DNA repair: 8.1%; TDP1 cell noCPT: 8.4%; DT40 TDP1 CPT: -4.6%; HT1080NT lethal: -2.2%; IL-1B inflam inh: -15.7

Results for Cc1c(NC(=O)c2nn(C)c(=O)c3ccccc23)c(=O)n(-c2ccccc2)n1C ?
HT1080 IDH1KD tx: 11.2%; TDP1 cell noCPT: -13.5%; DT40 TDP1 CPT: 2.4%; HT1080NT lethal: 13.5%; IL-1B inflam inh: 3.5

What do the screens show for `CCOc1ccc(CCn2c(-c3ccco3)nc3ccccc3c2=O)cc1OCC`?
HT1080 IDH1KD tx: 3.55µM*; ELG1 DNA repair: 9.2µM*; TDP1 cell noCPT: 0.82µM*; DT40 TDP1 CPT: 1.3µM*; HT1080NT lethal: inconclusive; IL-1B inflam inh: -57.0*

How did COc1ccc(CC(=O)Nc2cccc(-c3nnc(-c4ccccc4)o3)c2)cc1OC do in these assays?
HT1080 IDH1KD tx: -20.6%; ELG1 DNA repair: 5.01µM*; TDP1 cell noCPT: 2.31µM*; DT40 TDP1 CPT: 5.8µM*; HT1080NT lethal: inconclusive; IL-1B inflam inh: -72.3*

Results for Cc1ccccc1NC(=O)c1c(NC(=O)c2cccs2)sc2c1CCC(C)C2 (stereo not given) ?
TDP1 cell noCPT: inconclusive; DT40 TDP1 CPT: -24.9%

What do the screens show for `CCCNc1c(N)c(=O)oc2ccccc12`?
HT1080 IDH1KD tx: 9.4%; ELG1 DNA repair: 28.0%; TDP1 cell noCPT: -3.9%; DT40 TDP1 CPT: -4.9%; HT1080NT lethal: 0.0%; IL-1B inflam inh: 11.4

What do the screens show for `CCOc1cccc(C(=O)NC2CCCCC2)c1`?
HT1080 IDH1KD tx: 3.3%; ELG1 DNA repair: inconclusive; TDP1 cell noCPT: -10.7%; DT40 TDP1 CPT: -18.7%; HT1080NT lethal: -6.4%; IL-1B inflam inh: -0.4

What do the screens show for `CCCC1(CCC)NC(=O)N(CC(=O)Nc2ccc(Cl)c(S(=O)(=O)N3CCOCC3)c2)C1=O`?
HT1080 IDH1KD tx: 8.5%; ELG1 DNA repair: inconclusive; TDP1 cell noCPT: inconclusive; DT40 TDP1 CPT: inconclusive; HT1080NT lethal: 5.7%; IL-1B inflam inh: -62.7*

How did C[C@@H]1CCCCO[C@@H](CN(C)C(=O)CCCN(C)C)[C@@H](C)CN([C@H](C)CO)C(=O)c2cc(N(C)C)ccc2O1 do in these assays?
HT1080 IDH1KD tx: 5.8%; TDP1 cell noCPT: 17.6%; DT40 TDP1 CPT: -5.4%; HT1080NT lethal: 9.7%; IL-1B inflam inh: -0.4

Results for COc1ccc(C)cc1NC(=O)C1CCN(S(=O)(=O)c2ccc3c(c2)CCCN3C(C)=O)CC1 ?
TDP1 cell noCPT: 6.1%; DT40 TDP1 CPT: 3.0%

How did O=C(C[n+]1cc(Br)cc2ccccc21)c1ccccc1 do in these assays?
HT1080 IDH1KD tx: -8.3%; ELG1 DNA repair: -18.2%; TDP1 cell noCPT: 18.4µM*; DT40 TDP1 CPT: 18.4µM*; HT1080NT lethal: -6.3%; IL-1B inflam inh: 26.1

Results for O=C(NCc1ccc(F)cc1)C1CCN(S(=O)(=O)c2ccc3c(c2)OCCCO3)CC1 ?
HT1080 IDH1KD tx: -2.3%; ELG1 DNA repair: inconclusive; TDP1 cell noCPT: inconclusive; DT40 TDP1 CPT: inconclusive; HT1080NT lethal: 7.8%; IL-1B inflam inh: -27.8

Results for O=C(Nc1ccc(N2CCOCC2)cc1)c1ccc(S(=O)(=O)NCc2ccco2)cc1 ?
HT1080 IDH1KD tx: -5.3%; ELG1 DNA repair: 28.5%; TDP1 cell noCPT: 0.3%; DT40 TDP1 CPT: 19.2%; HT1080NT lethal: -12.5%; IL-1B inflam inh: 11.2

Results for Cc1cccc(NC(=O)CN2CCN(C(=O)C3CCCO3)CC2)c1C (stereo not given) ?
HT1080 IDH1KD tx: 22.3%; ELG1 DNA repair: -2.0%; TDP1 cell noCPT: -5.3%; DT40 TDP1 CPT: -21.4%; HT1080NT lethal: 8.3%; IL-1B inflam inh: 9.0

What do the screens show for `CCCc1nc(SCc2cccnc2)c2c(=O)n(C)c(=O)n(C)c2n1`?
HT1080 IDH1KD tx: -2.6%; ELG1 DNA repair: 16.4µM*; TDP1 cell noCPT: 16.4µM*; DT40 TDP1 CPT: inconclusive; HT1080NT lethal: -1.6%; IL-1B inflam inh: 56.6

How did CCOC(=O)C1CCCN(S(=O)(=O)CCNC(=O)c2ccc3c(c2)OCO3)C1 (stereo not given) do in these assays?
HT1080 IDH1KD tx: 4.2%; ELG1 DNA repair: -4.4%; TDP1 cell noCPT: -5.5%; DT40 TDP1 CPT: -0.8%; HT1080NT lethal: 2.5%; IL-1B inflam inh: -72.9*

How did O=C(Nc1ccccn1)c1c(O)c2cccc3c2n(c1=O)CCC3 do in these assays?
HT1080 IDH1KD tx: 5.9%; ELG1 DNA repair: inconclusive; TDP1 cell noCPT: 14.6µM*; DT40 TDP1 CPT: 14.6µM*; HT1080NT lethal: 2.1%; IL-1B inflam inh: 19.0
